One sequence from paper PMC7862700, “An all-to-all approach to the identification of sequence-specific readers for epigenetic DNA modifications on cytosine” can be followed below.

Holding throughout (assay): DAPPL (digital affinity profiling via proximity ligation, sequencing); 10 mM Tris-HCl pH 7.5, 50 mM NaCl, 1 mM DTT, 4% glycerol, room temperature, 30 min; GST-TFs on glutathione beads, 16-mer random dsDNA library, 0.1% formaldehyde crosslink after washing; high values mean tight binding
For one experiment, the target named is T1, FEV (Homo sapiens, UniProt Q99581 1-238).
T1 sequence: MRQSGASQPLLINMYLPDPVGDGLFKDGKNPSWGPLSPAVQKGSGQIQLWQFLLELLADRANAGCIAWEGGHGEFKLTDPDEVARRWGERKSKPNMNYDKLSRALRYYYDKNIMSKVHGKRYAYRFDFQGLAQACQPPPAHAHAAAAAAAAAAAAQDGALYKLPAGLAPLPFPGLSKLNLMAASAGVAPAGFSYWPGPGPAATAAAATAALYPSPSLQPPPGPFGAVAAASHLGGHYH
The settings on record: protein: recombinant; tags: N-terminal GST; dsDNA, one strand shown. An outline of the steps: (§1)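 Human transcription factors carrying a GST fusion were produced in yeast, bound to glutathione beads, tagged with DNA barcodes and pooled together with a tag-only sample. Each pool was held with 200 nmole of a random double-stranded 16-mer DNA library in Tris/NaCl/DTT/glycerol buffer for 30 min at room temperature, then washed, crosslinked in 0.1% formaldehyde, proximity-ligated with BsaI/T4 ligase (1 h, 37 °C), PCR-amplified and sequenced on an Illumina NextSeq500. Binding signal is the read frequency of each hexamer for a given factor divided by its frequency in the tag-only sample.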

The target of another experiment is ETV5 (Homo sapiens, UniProt P41161 1-510). Conditions: protein: recombinant; tags: N-terminal GST; dsDNA, one strand shown. In a few lines: as §1
Chain of ETV5 (P41161 whole entry): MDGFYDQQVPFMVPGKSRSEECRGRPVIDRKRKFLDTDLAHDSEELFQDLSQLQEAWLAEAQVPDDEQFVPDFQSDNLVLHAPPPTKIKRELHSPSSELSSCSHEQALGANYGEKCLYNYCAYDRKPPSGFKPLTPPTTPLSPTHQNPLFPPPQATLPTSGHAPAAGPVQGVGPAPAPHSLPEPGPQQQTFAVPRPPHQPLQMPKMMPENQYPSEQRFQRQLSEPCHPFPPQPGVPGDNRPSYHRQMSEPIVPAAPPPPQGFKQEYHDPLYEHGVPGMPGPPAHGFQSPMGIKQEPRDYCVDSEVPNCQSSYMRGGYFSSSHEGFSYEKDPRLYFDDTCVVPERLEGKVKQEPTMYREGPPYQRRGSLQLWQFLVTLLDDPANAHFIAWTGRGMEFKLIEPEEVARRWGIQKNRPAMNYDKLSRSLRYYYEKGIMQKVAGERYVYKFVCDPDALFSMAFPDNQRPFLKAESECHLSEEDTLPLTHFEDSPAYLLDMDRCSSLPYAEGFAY
For a further experiment, the target named is HSF1 (Homo sapiens, UniProt Q00613 1-529). Conditions: protein: recombinant; tags: N-terminal GST; chain copies: 3; dsDNA, one strand shown. An outline of the steps:
as §1

Another experiment deals with T2, SPIC (Homo sapiens, UniProt Q8N5J4 1-248).
T2 sequence: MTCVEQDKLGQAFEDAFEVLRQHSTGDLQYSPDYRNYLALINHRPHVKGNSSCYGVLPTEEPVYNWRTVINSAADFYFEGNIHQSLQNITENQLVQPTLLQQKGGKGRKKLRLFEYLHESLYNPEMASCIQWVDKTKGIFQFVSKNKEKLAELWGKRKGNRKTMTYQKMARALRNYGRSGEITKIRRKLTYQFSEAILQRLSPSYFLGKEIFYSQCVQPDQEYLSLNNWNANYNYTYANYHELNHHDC
The settings on record: protein: recombinant; tags: N-terminal GST; dsDNA, one strand shown. An outline of the steps: as §1

For the next experiment, the target named is ELF4 (Homo sapiens, UniProt Q99607 1-663). The settings on record: protein: recombinant; tags: N-terminal GST; dsDNA, one strand shown. An outline of the steps:
as §1

For another experiment, the target named is T3, ELK4 (Homo sapiens, UniProt P28324-2 1-405).
T3 sequence: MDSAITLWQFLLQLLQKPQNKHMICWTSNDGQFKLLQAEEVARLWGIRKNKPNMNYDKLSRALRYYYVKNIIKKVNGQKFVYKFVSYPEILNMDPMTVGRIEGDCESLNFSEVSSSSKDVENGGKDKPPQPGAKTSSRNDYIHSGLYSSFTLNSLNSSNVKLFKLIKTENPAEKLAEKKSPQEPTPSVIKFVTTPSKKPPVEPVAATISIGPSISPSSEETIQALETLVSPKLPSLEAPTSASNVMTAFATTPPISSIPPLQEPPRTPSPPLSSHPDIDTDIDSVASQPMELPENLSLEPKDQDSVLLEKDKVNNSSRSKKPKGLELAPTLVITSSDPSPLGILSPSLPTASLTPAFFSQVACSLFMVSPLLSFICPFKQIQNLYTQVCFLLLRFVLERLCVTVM
Conditions: protein: recombinant; tags: N-terminal GST; dsDNA, one strand shown. An outline of the steps:
as §1

A further experiment has as its target T4, ETV2 (Homo sapiens, UniProt O00321 1-342).
T4 sequence: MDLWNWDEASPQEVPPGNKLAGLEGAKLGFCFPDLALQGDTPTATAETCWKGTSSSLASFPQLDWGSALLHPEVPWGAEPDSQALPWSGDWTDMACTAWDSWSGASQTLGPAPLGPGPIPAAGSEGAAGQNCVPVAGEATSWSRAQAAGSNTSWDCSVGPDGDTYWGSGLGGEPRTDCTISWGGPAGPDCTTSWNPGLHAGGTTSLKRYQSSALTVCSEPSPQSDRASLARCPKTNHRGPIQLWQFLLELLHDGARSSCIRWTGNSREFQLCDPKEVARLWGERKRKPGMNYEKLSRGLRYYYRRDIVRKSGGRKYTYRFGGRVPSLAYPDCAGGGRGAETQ
The settings on record: protein: recombinant; tags: N-terminal GST; dsDNA, one strand shown. An outline of the steps: as §1

The target of the next experiment is T5, ELF3 (Homo sapiens, UniProt P78545 1-371).
T5 sequence: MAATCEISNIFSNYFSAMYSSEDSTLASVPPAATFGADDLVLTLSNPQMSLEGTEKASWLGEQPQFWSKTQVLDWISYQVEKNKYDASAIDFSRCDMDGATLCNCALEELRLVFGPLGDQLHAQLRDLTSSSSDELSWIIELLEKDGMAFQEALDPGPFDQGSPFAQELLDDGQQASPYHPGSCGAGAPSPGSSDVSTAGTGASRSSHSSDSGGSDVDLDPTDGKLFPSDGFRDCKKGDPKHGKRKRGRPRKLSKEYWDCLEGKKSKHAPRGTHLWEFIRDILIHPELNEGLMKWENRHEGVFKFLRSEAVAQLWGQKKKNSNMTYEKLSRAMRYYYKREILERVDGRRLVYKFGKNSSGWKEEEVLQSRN
Conditions: protein: recombinant; tags: N-terminal GST; dsDNA, one strand shown. In a few lines: as §1

For a further experiment, the target named is CRX (Homo sapiens, UniProt O43186 1-299). Conditions: protein: recombinant; tags: N-terminal GST; dsDNA, one strand shown. In a few lines:
as §1

The target in the next experiment is ETV1 (Homo sapiens, UniProt P50549 1-477). The settings on record: protein: recombinant; tags: N-terminal GST; dsDNA, one strand shown. An outline of the steps: as §1
Chain of ETV1 (P50549 whole entry): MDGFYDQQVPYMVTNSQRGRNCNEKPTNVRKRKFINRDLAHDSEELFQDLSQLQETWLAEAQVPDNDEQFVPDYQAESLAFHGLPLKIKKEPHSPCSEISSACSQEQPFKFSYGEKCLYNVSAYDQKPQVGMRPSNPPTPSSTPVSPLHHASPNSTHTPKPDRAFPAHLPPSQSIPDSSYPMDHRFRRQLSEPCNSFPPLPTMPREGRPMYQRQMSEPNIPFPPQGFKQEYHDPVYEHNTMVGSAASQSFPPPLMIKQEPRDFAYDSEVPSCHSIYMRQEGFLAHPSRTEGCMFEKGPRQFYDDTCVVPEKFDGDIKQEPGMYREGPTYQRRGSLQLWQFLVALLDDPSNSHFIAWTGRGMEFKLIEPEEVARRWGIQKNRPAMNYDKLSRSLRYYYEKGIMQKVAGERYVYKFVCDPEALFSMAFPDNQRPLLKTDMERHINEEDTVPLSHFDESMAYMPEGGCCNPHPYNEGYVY
The target in a further experiment is T6, ERF (Homo sapiens, UniProt P50548 1-548).
T6 sequence: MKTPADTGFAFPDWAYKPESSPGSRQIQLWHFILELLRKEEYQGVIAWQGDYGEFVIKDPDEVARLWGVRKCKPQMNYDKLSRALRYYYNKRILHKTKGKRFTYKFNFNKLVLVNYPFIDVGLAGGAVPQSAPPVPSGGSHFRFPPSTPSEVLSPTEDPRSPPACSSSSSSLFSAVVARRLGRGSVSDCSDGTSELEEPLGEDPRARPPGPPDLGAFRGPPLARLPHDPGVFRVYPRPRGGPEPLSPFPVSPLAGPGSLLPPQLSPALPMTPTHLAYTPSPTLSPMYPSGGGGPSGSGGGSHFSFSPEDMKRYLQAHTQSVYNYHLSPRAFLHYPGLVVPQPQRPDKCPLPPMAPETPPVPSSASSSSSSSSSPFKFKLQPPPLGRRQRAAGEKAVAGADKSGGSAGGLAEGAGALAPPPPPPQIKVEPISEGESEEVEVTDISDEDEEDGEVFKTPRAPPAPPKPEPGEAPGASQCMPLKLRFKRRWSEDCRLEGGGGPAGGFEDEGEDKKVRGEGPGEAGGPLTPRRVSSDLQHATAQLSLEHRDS
Conditions: protein: recombinant; tags: N-terminal GST; dsDNA, one strand shown. In a few lines: as §1

A further experiment concerns the target T7, ETV3L (Homo sapiens, UniProt Q6ZN32 1-361).
T7 sequence: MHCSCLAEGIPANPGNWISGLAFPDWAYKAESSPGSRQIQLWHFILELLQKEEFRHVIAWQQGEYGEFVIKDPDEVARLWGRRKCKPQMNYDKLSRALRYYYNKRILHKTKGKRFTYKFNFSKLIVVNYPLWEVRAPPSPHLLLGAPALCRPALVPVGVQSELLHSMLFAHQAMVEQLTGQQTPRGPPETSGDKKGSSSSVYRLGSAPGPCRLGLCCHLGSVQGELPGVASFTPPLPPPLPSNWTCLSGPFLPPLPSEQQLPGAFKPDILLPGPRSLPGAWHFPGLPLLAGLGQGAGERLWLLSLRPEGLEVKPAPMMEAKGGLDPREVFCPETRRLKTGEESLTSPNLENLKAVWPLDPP
Conditions: protein: recombinant; tags: N-terminal GST; dsDNA, one strand shown. In a few lines:
as §1

For the next experiment, the target named is T8, ETS2 (Homo sapiens, UniProt P15036 1-469).
T8 sequence: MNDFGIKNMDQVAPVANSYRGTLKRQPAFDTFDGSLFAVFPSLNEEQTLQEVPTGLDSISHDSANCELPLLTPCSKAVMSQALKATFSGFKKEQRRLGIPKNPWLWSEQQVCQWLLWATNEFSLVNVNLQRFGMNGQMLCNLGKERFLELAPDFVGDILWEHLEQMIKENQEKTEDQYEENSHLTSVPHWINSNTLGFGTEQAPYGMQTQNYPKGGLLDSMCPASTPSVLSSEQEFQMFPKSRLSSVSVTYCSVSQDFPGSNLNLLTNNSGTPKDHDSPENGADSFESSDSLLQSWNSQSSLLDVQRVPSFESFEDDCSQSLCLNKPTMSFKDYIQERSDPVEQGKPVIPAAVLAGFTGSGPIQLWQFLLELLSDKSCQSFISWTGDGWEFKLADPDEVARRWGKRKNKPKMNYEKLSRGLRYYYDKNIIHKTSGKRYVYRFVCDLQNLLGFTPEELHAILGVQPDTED
Conditions: protein: recombinant; tags: N-terminal GST; dsDNA, one strand shown. An outline of the steps:
as §1

In another experiment the target is T9, SPDEF (Homo sapiens, UniProt O95238 1-335).
T9 sequence: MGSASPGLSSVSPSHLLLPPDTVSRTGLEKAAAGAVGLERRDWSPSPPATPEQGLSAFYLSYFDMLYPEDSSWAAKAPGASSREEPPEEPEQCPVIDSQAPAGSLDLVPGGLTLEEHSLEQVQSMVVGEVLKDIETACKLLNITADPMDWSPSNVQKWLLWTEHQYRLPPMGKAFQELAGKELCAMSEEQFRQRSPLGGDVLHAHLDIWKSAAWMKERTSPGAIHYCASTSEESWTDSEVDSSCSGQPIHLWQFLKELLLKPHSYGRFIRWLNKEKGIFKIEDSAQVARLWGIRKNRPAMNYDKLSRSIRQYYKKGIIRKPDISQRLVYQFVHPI
Conditions: protein: recombinant; tags: N-terminal GST; dsDNA, one strand shown. An outline of the steps: as §1

In a further experiment the target is T10, ETV7 (Homo sapiens, UniProt Q9Y603 1-341).
T10 sequence: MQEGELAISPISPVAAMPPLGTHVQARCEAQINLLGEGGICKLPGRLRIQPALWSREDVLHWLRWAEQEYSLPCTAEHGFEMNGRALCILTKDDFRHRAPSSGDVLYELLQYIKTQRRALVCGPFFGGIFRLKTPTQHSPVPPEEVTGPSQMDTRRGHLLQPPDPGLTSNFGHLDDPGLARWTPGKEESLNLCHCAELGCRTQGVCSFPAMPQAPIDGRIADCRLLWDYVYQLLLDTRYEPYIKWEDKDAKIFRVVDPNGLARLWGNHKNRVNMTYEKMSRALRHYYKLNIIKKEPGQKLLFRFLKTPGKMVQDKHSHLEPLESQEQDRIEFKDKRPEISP
The settings on record: protein: recombinant; tags: N-terminal GST; dsDNA, one strand shown. An outline of the steps: as §1

Another experiment has as its target T11, ELF5 (Homo sapiens, UniProt Q9UKW6-2 1-255).
T11 sequence: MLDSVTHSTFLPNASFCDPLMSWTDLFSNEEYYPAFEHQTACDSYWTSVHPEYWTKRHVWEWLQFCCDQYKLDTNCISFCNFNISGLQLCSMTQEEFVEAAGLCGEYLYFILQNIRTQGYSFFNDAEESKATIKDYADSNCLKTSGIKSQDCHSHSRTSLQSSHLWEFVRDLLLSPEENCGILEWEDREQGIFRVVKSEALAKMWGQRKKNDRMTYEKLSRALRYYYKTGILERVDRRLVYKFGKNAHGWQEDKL
Conditions: protein: recombinant; tags: N-terminal GST; dsDNA, one strand shown. An outline of the steps:
as §1

The next experiment addresses T12, ETV3 (Homo sapiens, UniProt P41162-2 1-143).
T12 sequence: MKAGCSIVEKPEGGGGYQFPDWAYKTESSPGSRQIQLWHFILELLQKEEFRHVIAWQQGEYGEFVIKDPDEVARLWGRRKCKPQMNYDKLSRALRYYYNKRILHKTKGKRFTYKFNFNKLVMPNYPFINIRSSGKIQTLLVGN
The settings on record: protein: recombinant; tags: N-terminal GST; dsDNA, one strand shown. An outline of the steps:
as §1

In a further experiment the target is ETV6 (Homo sapiens, UniProt P41212 1-452). The settings on record: protein: recombinant; tags: N-terminal GST; dsDNA, one strand shown. An outline of the steps:
as §1

Chain of ELF4 (Q99607 whole entry): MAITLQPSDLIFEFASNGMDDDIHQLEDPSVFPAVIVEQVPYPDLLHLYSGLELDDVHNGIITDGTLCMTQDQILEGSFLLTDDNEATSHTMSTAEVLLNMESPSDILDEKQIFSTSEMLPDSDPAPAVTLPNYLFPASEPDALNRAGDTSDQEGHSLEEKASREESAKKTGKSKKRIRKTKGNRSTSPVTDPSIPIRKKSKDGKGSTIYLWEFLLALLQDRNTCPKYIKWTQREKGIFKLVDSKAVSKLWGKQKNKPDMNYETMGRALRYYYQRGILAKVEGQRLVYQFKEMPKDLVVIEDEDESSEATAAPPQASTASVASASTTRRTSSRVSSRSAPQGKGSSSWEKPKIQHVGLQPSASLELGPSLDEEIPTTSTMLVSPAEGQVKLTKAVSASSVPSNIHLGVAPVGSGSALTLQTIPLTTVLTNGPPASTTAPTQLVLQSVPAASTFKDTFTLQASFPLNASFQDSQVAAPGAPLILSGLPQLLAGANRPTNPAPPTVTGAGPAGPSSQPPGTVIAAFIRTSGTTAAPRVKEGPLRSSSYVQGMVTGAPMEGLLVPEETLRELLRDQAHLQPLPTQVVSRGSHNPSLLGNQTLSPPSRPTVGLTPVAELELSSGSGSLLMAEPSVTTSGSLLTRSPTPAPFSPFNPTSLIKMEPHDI
Chain of CRX (O43186 whole entry): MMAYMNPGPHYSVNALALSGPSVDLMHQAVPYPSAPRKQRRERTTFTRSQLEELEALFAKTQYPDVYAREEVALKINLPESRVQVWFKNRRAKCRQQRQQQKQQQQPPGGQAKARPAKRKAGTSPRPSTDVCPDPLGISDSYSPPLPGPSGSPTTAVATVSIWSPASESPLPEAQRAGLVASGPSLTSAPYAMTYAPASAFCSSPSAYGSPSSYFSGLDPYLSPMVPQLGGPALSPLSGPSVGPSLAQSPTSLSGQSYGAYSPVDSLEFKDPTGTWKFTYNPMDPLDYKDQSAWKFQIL
Chain of ETV6 (P41212 whole entry): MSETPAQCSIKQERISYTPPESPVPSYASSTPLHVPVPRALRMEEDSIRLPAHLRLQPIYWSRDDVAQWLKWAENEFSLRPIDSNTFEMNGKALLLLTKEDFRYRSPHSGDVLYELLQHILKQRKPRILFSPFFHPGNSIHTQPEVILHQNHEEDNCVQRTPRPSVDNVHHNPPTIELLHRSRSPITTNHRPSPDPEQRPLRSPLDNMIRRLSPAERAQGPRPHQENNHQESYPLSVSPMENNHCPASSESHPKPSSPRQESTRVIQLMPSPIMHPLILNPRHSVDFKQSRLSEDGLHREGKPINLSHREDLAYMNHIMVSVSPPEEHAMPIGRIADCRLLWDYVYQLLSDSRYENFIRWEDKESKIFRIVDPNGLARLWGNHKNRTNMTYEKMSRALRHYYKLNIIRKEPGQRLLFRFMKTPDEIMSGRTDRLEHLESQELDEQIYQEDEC
Chain of HSF1 (Q00613 whole entry): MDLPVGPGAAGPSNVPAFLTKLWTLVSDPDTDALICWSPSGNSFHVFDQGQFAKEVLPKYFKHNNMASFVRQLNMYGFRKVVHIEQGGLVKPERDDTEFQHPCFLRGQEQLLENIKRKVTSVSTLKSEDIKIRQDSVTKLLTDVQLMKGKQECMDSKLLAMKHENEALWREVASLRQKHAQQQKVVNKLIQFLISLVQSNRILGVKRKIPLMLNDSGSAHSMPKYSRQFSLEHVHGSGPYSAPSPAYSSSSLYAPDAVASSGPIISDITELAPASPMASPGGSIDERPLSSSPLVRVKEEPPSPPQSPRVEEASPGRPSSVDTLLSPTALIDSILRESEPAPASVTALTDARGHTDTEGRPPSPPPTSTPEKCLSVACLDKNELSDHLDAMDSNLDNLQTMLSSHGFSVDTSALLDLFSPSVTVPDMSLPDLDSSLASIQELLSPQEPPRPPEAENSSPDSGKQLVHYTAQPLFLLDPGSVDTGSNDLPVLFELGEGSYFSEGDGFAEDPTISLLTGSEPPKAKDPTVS

As to AGCTAT, the binding signal was 1.16 fold enrichment (6-mer frequency, TF over GST control) with FEV; 1.16 fold enrichment (6-mer frequency, TF over GST control) in the experiment with ETV5; 1.12 fold enrichment (6-mer frequency, TF over GST control) in the experiment with HSF1; 1.15 fold enrichment (6-mer frequency, TF over GST control) with SPIC; 1.15 fold enrichment (6-mer frequency, TF over GST control) in the experiment with ELF4; 1.27 fold enrichment (6-mer frequency, TF over GST control) in the experiment with ELK4. Also, the binding signal in the experiment with ETV2 is 1.2 fold enrichment (6-mer frequency, TF over GST control); with ELF3 it was 1.2 fold enrichment (6-mer frequency, TF over GST control); in the experiment with CRX, 1.27 fold enrichment (6-mer frequency, TF over GST control); in the experiment with ETV1, 1.2 fold enrichment (6-mer frequency, TF over GST control); with ERF, 1.17 fold enrichment (6-mer frequency, TF over GST control); in the experiment with ETV3L it was 1.17 fold enrichment (6-mer frequency, TF over GST control). Also, the binding signal with ETS2 is 1.11 fold enrichment (6-mer frequency, TF over GST control); in the experiment with SPDEF, 1.14 fold enrichment (6-mer frequency, TF over GST control); in the experiment with ETV7, 1.13 fold enrichment (6-mer frequency, TF over GST control); with ELF5, 1.12 fold enrichment (6-mer frequency, TF over GST control); in the experiment with ETV3, 1.13 fold enrichment (6-mer frequency, TF over GST control); in the experiment with ETV6, 1.08 fold enrichment (6-mer frequency, TF over GST control).
